Source: ChEMBL document CHEMBL3988442, “University of Dundee, Small-Polar-MMV Screening Library” (2021)
About 13,000 (27%) of roughly 48,000 compounds showed an effect of 50% or more. The list shows a part of the results.

Tested on: Wolbachia pipientis
Test: Anti-Wolbachia Cell-Based Screen
Type: functional
Set-up: scale not given: in the data most compounds retested in dose-response had high values
Conditions: 5 µM

Compared with `O=C1OCCN1Cc1cccc(C(F)(F)F)c1F`, `Cc1n[nH]cc1CNC1CCN(c2cccc(C(F)(F)F)c2)CC1` is higher in “Percent Effect” value: -20.92% for the first, -2.63% for the second.

First: CCC(NC(=O)c1ccco1)c1ccccc1OCC(=O)N1CCCC1 (stereo not drawn)
Second: Cc1cccc(C(=O)N2CCCC2)c1NCC(=O)NC(C)(C#N)C1CC1 (stereo not drawn)
The “Percent Effect” value of the first is higher: 7.206% for the first, 5.415% for the second.

Going from `CCOc1ccc(NC(=O)c2oc(CC)cc2C)cc1CO` to `CCc1cnc(CN(C(C)=O)C2CCN(CCc3cccs3)C2)o1` (stereo not drawn), the “Percent Effect” value rises from -16.02% to 1.615%.

Going from `CC(C)NC(=O)[C@@]12CCO[C@@H]1CCN(Cc1ccco1)C2.O=C(O)C(F)(F)F` to `Cc1cc(CN2CC[C@H]3OCC[C@@]3(C(=O)NCc3ccco3)C2)no1.O=C(O)C(F)(F)F`, the “Percent Effect” value falls from 113.3% to -7.292%.

Compared with `O=C(NCc1ccco1)[C@@]12CCO[C@@H]1CCN(CC1CCOCC1)C2.O=C(O)C(F)(F)F`, `O=C(O)C(F)(F)F.O=C([C@@H]1COC[C@H]2CN(CC3CC3)C[C@H]21)N1CCC(F)CC1` is higher in “Percent Effect” value: -4.272% for the first, -0.2992% for the second.

First: O=C(NC1CC1)[C@@H]1CCO[C@@H]2CCN(C3CCCC3)C[C@H]21
Second: CC(C)NC(=O)[C@H]1C[C@@H]2[C@@H](C1)OCCN2CC1CC1.O=C(O)C(F)(F)F
The “Percent Effect” value of the first is lower: -4.337% for the first, -2.648% for the second.

Compared with `COc1ccc(CN2CCN(CC3CC3)[C@@H]3CS(=O)(=O)C[C@@H]32)cc1O`, `COc1ccc(-c2cc[nH]n2)cc1CNC1CCCC1` is lower in “Percent Effect” value: 13.23% for the first, -3.837% for the second.

Compared with `CC(C)(C)c1n[nH]cc1CNC1CCC(C(F)(F)F)CC1.Cl` (stereo not drawn), `CC(C)(C)c1n[nH]cc1CNC1CCC(OCC(F)(F)F)CC1.Cl` (stereo not drawn) is lower in “Percent Effect” value: 89.77% for the first, 88.78% for the second.

Going from `Cc1ccc(CNCc2c[nH]nc2C(C)(C)C)c(OC2CCOC2)c1` (stereo not drawn) to `CC(C)(C)c1n[nH]cc1CNC1CCC(O)CC1` (stereo not drawn), the “Percent Effect” value rises from 13.41% to 81.49%.

Compared with `Cc1n[nH]cc1CNCc1ccnc(OCC(F)(F)F)c1.Cl`, `Cc1n[nH]cc1CNC1CCN(c2ccc(F)cc2)CC1.Cl` is higher in “Percent Effect” value: -12.37% for the first, -3.892% for the second.

Compared with `CN(Cc1ccccc1)CC(C)(C)NC(=O)c1cnccn1`, `Cc1ncc2c(n1)CCN(C(C(N)=O)c1ccccc1)C2` (stereo not drawn) is lower in “Percent Effect” value: 4.118% for the first, -10.42% for the second.

First: Cc1cccc(S(=O)(=O)N2CC[C@H]3[C@H]2CCN3c2ncccn2)c1.O=C(O)C(F)(F)F
Second: Cc1ccc(NCc2cn3c(n2)CN(Cc2ccc(C)o2)CC3)nn1.O=C(O)C(F)(F)F.O=C(O)C(F)(F)F
The “Percent Effect” value of the first is higher: -3.796% for the first, -14.5% for the second.

First: O=c1[nH]ccc2cc(-c3cc(O)cc(CCC4CCCCN4)c3)ccc12 (stereo not drawn)
Second: O=C(O)c1ccc2c(CN3CCCC3)c[nH]c2c1
The “Percent Effect” value of the first is lower: -30.56% for the first, -9.8% for the second.

Compared with `CCC(CC)c1cc(CNC(=O)N2CCCC(N(C)C)C2)on1` (stereo not drawn), `Cc1nc(CN2CCCC(N(C)CCc3cccs3)C2)no1` (stereo not drawn) is higher in “Percent Effect” value: -19.35% for the first, 6.086% for the second.

First: O=c1[nH]c(CCN2CCN(CC(F)(F)F)CC2)nc2ccccc12
Second: O=C(O)c1ccc2c(CN3CCOCC3)c[nH]c2c1
The “Percent Effect” value of the first is lower: -18.37% for the first, 6.765% for the second.

Compared with `O=C(CN1CCCNC1=O)Nc1ccccc1C(=O)C1CCCC1`, `CC(C)N1CC[C@H](c2nnc(Cc3c[nH]c4ccccc34)o2)C1` is lower in “Percent Effect” value: 8.695% for the first, -6.101% for the second.

Compared with `CC1(C)CN(Cc2nnc(-c3cccnc3)o2)CC[C@]1(C)O`, `Clc1ccc(CN2CCC3(CC2)CC(c2cccnc2)=NO3)cc1` is higher in “Percent Effect” value: -0.3969% for the first, 114.5% for the second.

Compared with `OCC1(Cc2ccc(Cl)cc2)CCN(Cc2cccnc2)CC1`, `Clc1ccc(CN2CCOC[C@H](Oc3cccnc3)C2)cc1` is higher in “Percent Effect” value: -27.42% for the first, -8.51% for the second.

Compared with `CC(C)CCN1CC[C@H](c2nnc(Cc3c[nH]c4ccccc34)o2)C1`, `CC(C)C1=NOC2(CCN(Cc3c[nH]c4ccccc34)CC2)C1` is higher in “Percent Effect” value: -3.447% for the first, 126.9% for the second.

Going from `c1cncc(C2=NOC3(CCN(Cc4c[nH]c5ccccc45)CC3)C2)c1` to `c1ccc(C2=NOC3(CCN(Cc4c[nH]c5ccccc45)CC3)C2)cc1`, the “Percent Effect” value rises from 119% to 122.3%.

First: c1cncc(O[C@H]2COCCN(Cc3c[nH]c4ccccc34)C2)c1
Second: O=C(CSc1ccc2c(c1)OCCO2)NS(=O)(=O)c1cccnc1
The “Percent Effect” value of the first is lower: 0.3938% for the first, 7.646% for the second.

First: CCc1nnc2n1CCN(C(=O)c1csc(-c3cnn(C)c3)n1)C2
Second: CCc1nc(CN(C(C)=O)C2CCN(CCc3cnn(C)c3)C2)no1 (stereo not drawn)
The “Percent Effect” value of the first is lower: -10.57% for the first, -3.276% for the second.

Compared with `CCN1C[C@H]2CCN(C(=O)C3CCCO3)CC[C@H]2S1(=O)=O` (stereo partly drawn), `CCCN1CCC(N(Cc2ncc(C)o2)C(C)=O)C1` (stereo not drawn) is higher in “Percent Effect” value: -2.394% for the first, 4.824% for the second.

First: CCn1c(C)nnc1CN(C)C1CCN(CCc2cccs2)C1 (stereo not drawn)
Second: Cc1nnc(CN(C)C2CCN(CCc3cccs3)C2)n1C (stereo not drawn)
The “Percent Effect” value of the first is lower: -15.8% for the first, 4.049% for the second.

First: CCc1nc(CN(C(C)=O)C2CCN(Cc3cnc(C)cn3)C2)no1 (stereo not drawn)
Second: CCc1nc(CN(C(C)=O)C2CCN(CCc3cccs3)C2)no1 (stereo not drawn)
The “Percent Effect” value of the first is lower: -6.946% for the first, 109.6% for the second.

First: Cc1ccc(CCN2CCC(N(C)Cc3noc(C4CC4)n3)C2)cc1 (stereo not drawn)
Second: CN(Cc1noc(C2CC2)n1)C1CCN(CCc2cccs2)C1 (stereo not drawn)
The “Percent Effect” value of the first is lower: 33.43% for the first, 86.2% for the second.

First: CN(Cc1nnc(C2CC2)o1)C1CCN(CCc2cccs2)C1 (stereo not drawn)
Second: Cc1nc(CN(C)C2CCN(CCc3cccs3)C2)no1 (stereo not drawn)
The “Percent Effect” value of the first is lower: -15.6% for the first, 100.8% for the second.

First: CC(=O)N(Cc1ncc(C)o1)C1CCN(CCc2cccs2)C1 (stereo not drawn)
Second: CCc1nc(CN(C)C2CCN(CCc3cccs3)C2)no1 (stereo not drawn)
The “Percent Effect” value of the first is lower: 95.79% for the first, 104.6% for the second.

Going from `CCc1nc(CN(C)C2CCN(CCc3ccccn3)C2)no1` (stereo not drawn) to `Cc1nc(CN(C)C2CCN(CCc3ccccn3)C2)no1` (stereo not drawn), the “Percent Effect” value rises from 16.6% to 113.1%.

Compared with `CCc1nc(CN(C)C2CCN(CCn3cccn3)C2)no1` (stereo not drawn), `CCc1nc(CN(C)C2CCN(CCS(C)(=O)=O)C2)no1` (stereo not drawn) is lower in “Percent Effect” value: 113.6% for the first, 2.202% for the second.

Going from `CC(C)c1cnc(CN(C)C2CCN(CCc3ccccn3)C2)o1` (stereo not drawn) to `CCc1nc(CN2CCCC(N(C)Cc3cnc(C)s3)C2)no1` (stereo not drawn), the “Percent Effect” value falls from -3.925% to -6.39%.

`CCc1nc(CN2CCCC(N(C)CCc3cccs3)C2)no1` (stereo not drawn) was tested, and the “Percent Effect” value was 105.7%.
